Screens (PubChem)
Mito fusion yeast: inhibitors of mitochondrial division or activators of mitochondrial fusion. S. cerevisiae fusion-defective mutant growth rescue, CellTiterGlo 48 h. Potency, µM (titrated, usually from 46.1 µM), for the others: at the highest dose growth rescue (activation), actives largely listed as activators. hit rate 0.23% among 320,000; also: % of control where 0% means no effect; nearly all actives have a fitted effect of over 45% in size
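Growth-rescue viability read-out: after 48 h at the non-permissive 37C in glycerol/ethanol YPEG, yeast mitochondrial fusion mutants are measured by CellTiterGlo luminescence; compounds (23 nl pinned per well) restoring growth score as division inhibitors or fusion activators.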
aSyn yeast inh: inhibitors of alpha-synuclein toxicity in yeast; Potency, µM (titrated, usually from 46.1 µM), for the others: at the top dose growth rescue (activation), usual class: activators; AID 652106; Yeast expressing alpha-synuclein, growth rescue, BacTiter-Glo, 24 h; hit rate 0.14% among 370,000; also: % of control where 0% means no effect; nearly all actives have a fitted effect of over 65% in size
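Screening used galactose-induced yeast with toxic alpha-synuclein levels, exposed to compound for 24 hr at 30 deg C. Cell growth, read with BacTiter-Glo luminescence, gave the measured signal.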
Abeta rescue: A-beta toxicity reversal in yeast; hit rate 0.063% among 410,000; Potency, µM (top dose mostly 46.1 µM), most hits filed as activators; yeast expressing A-beta42, growth rescue, OD600, 48 h; response scale: 0% DMSO, 100% iron-clioquinol control; also: nearly all actives have a fitted effect of over 55% in size
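Yeast growth medium received pinned compounds, then yeast cells expressing toxic A-beta were added; plates incubated at 30 C for 48 hr. Growth read as absorbance at 600 nm, normalized to DMSO and equimolar FeCl3 plus clioquinol controls.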
TDP-43 yeast inh: TDP-43 toxicity inhibition in yeast | TDP-43 expressing yeast growth rescue, BacTiter-Glo, 24 h | AID 652104 | Potency, µM (top dose mostly 46.1 µM), for the others: at the highest dose growth rescue (activation), most hits filed as activators | hit rate 1.8% among 410,000; also: % of control where 0% means no effect; nearly all actives have a fitted effect of over 50% in size
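Luminescence from BacTiter-Glo reports growth of TDP-43-expressing yeast after 24 hr at 30 deg C with compound. Cells were raffinose-pregrown to mid-log, then seeded in galactose medium at OD600=0.02.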
AT treatment: candidate therapy for ataxia-telangiectasia. F2112 A-T fibroblasts, KAP-1 phosphorylation AlphaLISA; neocarzinostatin DNA damage 30 min before lysis. Potency, µM (titrated, usually from 57.5 µM), for inactives: at the highest dose activation, hits mostly activators. hit rate 0.19% among 320,000. AID 485349; also: % of control where 0% means no effect; nearly all actives have a fitted effect of over 45% in size
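hTERT-immortalized A-T patient fibroblasts (F2112), 500 cells/well in OPTI-MEM, 1% FBS, got compounds for 60 min, then NCS for 30 min at 37C. Lysates were then assayed for phospho-KAP-1 by AlphaLISA (anti-pKAP1 donor, anti-KAP1 acceptor beads), 6 hr at 25C.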
GRP78 ERSR act: induces the endoplasmic reticulum stress response in human glioma cells. U87-MG GRP78 promoter luciferase reporter, 16 h. Potency, µM, inactives show top-dose activation, hits mostly activators. hit rate 0.02% among 420,000. AID 602332; also: series mostly up to about 76 µM; % of control where 0% means no effect; nearly all actives have a fitted effect of over 35% in size
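Stably transfected U87-MG glioma cells carrying a GRP78-based luciferase sensor; 16 h compound incubation. Luminescence end-point read 10 min after Bright-Glo addition at room temperature.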
An asterisk follows results filed as active; i = inactive; ? = inconclusive; . = no result given. A selection: hits, their analogues and other compounds. The true share with any hit is near 2.1%. Calls follow the shape of the dose curve; as a rule, active = well fitted curve in the direction sought with a large enough effect; inconclusive = small, poorly fitted or top-dose-only effect, or another doubt; inactive = no such curve, though single readings can be large; an effect the other way counts as inactive or inconclusive. Potency is read from the fitted curve at half-maximal effect.

SMILES	Mito fusion yeast	aSyn yeast inh	Abeta rescue	TDP-43 yeast inh	AT treatment	GRP78 ERSR act
COc1cc(-c2ccno2)ccc1S(=O)(=O)N1CCN(c2ccccc2)CC1	.	.	i	11µM*	.	3%
CC(C)C(=O)NC(c1cccc([N+](=O)[O-])c1)c1ccc2cccnc2c1O (configuration not stated)	1%	-39%	i	35µM*	-3%	-6%
O=C1C=C(c2cnc3ccccc3c2)C[C@@H](c2ccc3c(c2)OCO3)C1	?	6%	i	16µM*	0%	0%
CCCOc1ccc(N2C(=O)CC(N(Cc3ccccc3)N=O)C2=O)cc1 (configuration not stated)	-3%	0%	i	20µM*	-1%	-3%
Cc1ccc(F)cc1NC(=O)c1c(-c2ccccc2)noc1C	0%	0%	i	20µM*	17%	-1%
CCOc1ccc(Br)cc1CNCCSc1nnnn1-c1ccccc1	.	.	i	9%	.	32µM*
Cc1ccccc1Nc1c2c(nc3nncn13)CCC2	.	.	i	0%	.	-3%
Clc1ccc(-n2cccc2CN2CCc3nnc(Cc4ccccc4)n3CC2)nc1	.	.	.	.	.	-7%
O=C(NCc1ccccc1)c1cccc2c(-c3cccnc3)coc12	.	0%	i	?	.	1%
CC1=C(c2ccc(C)cc2)[N+](=O)C(C)(C)N1[O-]	5%	-7%	i	-17%	4%	-3%
Fc1ccc2nc(Nc3nc4cc5c(cc4s3)OCCO5)sc2c1	13µM*	-8%	i	20%	6%	0%
COc1ccc(CN(N=O)C2CC(=O)N(c3ccc(OC)cc3)C2=O)cc1 (configuration not stated)	3%	7%	i	18%	-1%	2%
O=C(c1cc2c(Cl)nc3ccccc3c2s1)N1CCCCC1	.	.	i	35µM*	.	2%
C[C@@H](O[C@H]1OCCN(Cc2n[nH]c(=O)[nH]2)[C@@H]1c1ccc(F)cc1)c1cc(C(F)(F)F)cc(C(F)(F)F)c1	.	.	.	.	.	-7%
Cc1cccc(-n2ccnc2SCC(=O)Nc2ccc3c(c2)OCO3)c1	.	10%	i	20µM*	.	-4%
Cc1ccc(C(C)C)c(OCc2ccc(C(=O)N/N=C/c3cccc(O)c3O)cc2)c1	2%	13µM*	?	13µM*	-6%	-8%
Fc1ccc(Nc2ncnc3c2nc2n3CCCCC2)c(F)c1	.	.	i	11µM*	.	-5%
CC(=O)Nc1cccc(-c2csc(Nc3ccc(Cl)cn3)n2)c1	17%	3%	i	22µM*	3%	-2%
O=C(Cn1cccn1)N1CCOc2c(cc(-c3ncc(C(F)(F)F)cc3Cl)cc2OCC2CCCO2)C1 (configuration not stated)	.	.	.	.	.	-5%
N/C(=N\OC(=O)CC1CCCCC1)c1ccc(Br)cc1	-1%	-19%	i	7.9µM*	-7%	2%
CN(C)S(=O)(=O)Oc1ccsc1C(=O)Nc1ccc(Cl)cc1	5%	0%	i	14µM*	-4%	1%
CCCn1nc(NC(=O)C(C)(C)C)c2cc3cc(OC)ccc3nc21	-1%	1%	i	17%	32%	1%
Cc1ccc(C(=O)N(Cc2cc3cc4c(cc3nc2N2CCOCC2)CCC4)CC2CCCO2)s1 (configuration not stated)	.	.	.	.	.	0%
COc1ccc(Cl)cc1NC(=O)CC(C)c1ccccc1 (configuration not stated)	-27%	-10%	?	13µM*	0%	-1%
O=C(Nc1nc(-c2cccs2)c(C(=O)C(F)(F)F)s1)c1ccccc1	?	-3%	i	16%	-11%	-2%
SMILES	Mito fusion yeast	aSyn yeast inh	Abeta rescue	TDP-43 yeast inh	AT treatment	GRP78 ERSR act
Oc1ccccc1-c1cc(-c2ccco2)[nH]n1	4%	-2%	i	20%	4%	?
CC(C)(C)C1=NN=C2c3ccccc3C(=O)C21 (configuration not stated)	?	-15%	i	16µM*	7%	1%
CCOc1ccc(C2C(=O)N(C3CCCCC3)CC(=O)N2Cc2ccccc2OC)cc1OC (configuration not stated)	.	.	i	-1%	.	-1%
O=C(CSc1nccn(-c2cccc(F)c2)c1=O)Nc1ccc(Cl)cc1F	-26%	-78%	i	18µM*	-1%	-2%
COc1ccc(OC)c(-c2cc(Cl)c3c(c2)CC(CNC(=O)c2coc4c2C(=O)CCC4)O3)c1 (configuration not stated)	.	.	.	.	.	2%
COc1cccc(C(NC(C)=O)c2nc(-c3cccs3)cs2)c1 (configuration not stated)	.	6%	i	?	.	2%
COc1cccc(NC(=O)CN(C)CC(=O)Nc2ccc(Cl)cc2[N+](=O)[O-])c1	-4%	7%	i	18µM*	8%	-4%
COc1ccc(-c2csc3ncnc(N4CCN(S(=O)(=O)c5cccs5)CC4)c23)cc1	-23%	8%	i	13µM*	-3%	-3%
CN(C)CCNC(=O)c1cccc2c(-c3ccc(F)c(F)c3)coc12	.	0%	i	-10%	.	-3%
Cc1c(CCC(=O)O)c(=O)oc2cc3oc4c(c3cc12)CCCC4	16%	?	i	-1%	6%	-13%
Cc1ccc(N2CCN(C(=O)c3nn(C)c4c3CSc3ccccc3-4)CC2C)cc1 (configuration not stated)	.	.	i	?	.	-2%
Cc1cccc(Cn2cnc3c(cnn3C(C)(C)C)c2=O)c1	.	.	.	.	.	-4%
Cc1nc(N2CCN(c3ccccc3)CC2)nc2c1C(=O)CCC2	22%	23%	i	13µM*	8%	-1%
CCN1C(=O)[C@H]2[C@@H](c3ccc(-c4cccc(Cl)c4)cc3)N[C@@](CC(C)C)(C(=O)OC)[C@H]2C1=O	.	4%	i	5%	-8%	1%
Cn1c(/C(C#N)=N/O)nc2ccccc21	-2%	-1%	i	13%	.	-2%
O=C(NCCC1=CCCCC1)c1ccc2c(c1)ncn2-c1cccc(Cl)c1	.	.	i	7%	.	0%
CC1=CCC2C(=O)N(c3ccc(Br)cc3C)C(=O)C2C1 (configuration not stated)	5%	0%	i	?	-7%	-3%
Cc1ccc(-c2c(C(=O)N(C)Cc3ccccc3)oc(=O)c3ccccc23)cc1	16µM*	0%	i	13µM*	22%	-2%
CN(C)S(=O)(=O)c1ccc(N2CCCC2)c(C(=O)NCC(=O)Nc2ccc(F)c(F)c2)c1	-2%	-2%	i	-19%	6%	-4%
CCCCN=C1NN=C(c2ccc3c(c2)OCCO3)CS1	1%	5%	i	17%	-2%	-9%
Cc1cc(C(=O)NCc2nnc3n2CCN(Cc2ccc4c(c2)Cc2ccccc2-4)CC3)c(C)o1	.	.	.	.	.	-4%
Cc1ccc(C(C)NC(=S)NCc2ccc(F)cc2)cc1C (configuration not stated)	-1%	9%	14µM*	30%	4%	-5%
